# Compounds with a hit are over-represented: about 1.4% of the library has one in this group of screens.
# F508del corr – F508del CFTR correction, initial screen, CFBE line, single point | CFBE cells, YFP halide quenching; stimulated with forskolin plus potentiator P3; % fluorescence drop versus neutral controls | activity (quench increase), % at 7.58 µM | 0.36% of 350,000 active | AID 720511, 2013;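 active means mean added fluorescence quench of at least 8% versus neutral control, with both replicates also reaching 8%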;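 further: cells transiently co-express mutant CFTR-F508del with the halide-sensitive YFP; corrector assay measuring rescue of mutant channel to the surface after 24 h compound exposure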
# PglD DTNB – C. jejuni PglD acetyltransferase inhibitors, primary screen, biochemical, DTNB colorimetric, single point. purified PglD enzyme, DTNB colorimetric CoA detection. inhibition, % at 12.5 µM. 0.098% of 360,000 active; in the data active means inhibition above about 16%, passing the limit was not always enough
# Statin myotox sup – suppressors of statin myotoxicity in C2C12 myotubes, primary screen, cell-based, single point, plate reader; C2C12 myotubes + simvastatin, ATP luminescence, 48 h; scaled: DMSO 0, geranylgeraniol control 100; rescue of ATP level, % at 7.49 µM; 0.78% of 330,000 active; AID 602340, 2012;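 active means mean ATP rescue above about 67%, or every replicate alone reaching that limit, limit read from the data, passing the limit was not always enough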;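 further: myotubes were challenged with 10 µM simvastatin during compound exposure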
# ARNT-TACC3 inh – disruptors of ARNT/TACC3 protein interaction, primary screen, biochemical, AlphaScreen, single concentration | Transforming acidic coiled-coil-containing protein 3 (Homo sapiens), Q9Y6A5 | AID 623870, 2012 | 0.66% of 390,000 active | AlphaScreen His-ARNT PAS-B/GST-TACC3 binding, luminescence; TACC3 fragment carries E629A point mutation | inhibition, % at 9.99 µM;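 active means mean inhibition of replicates at least 50% and at least half of replicates each reaching 50%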
# ARNT Alpha ctr – AlphaScreen signal interference compounds, dose response, artefact control for ARNT-TACC3 interaction inhibitor project, biochemical, luminescence, cherry-pick | shares compounds with ARNT-TACC3 inh | His-ARNT PASB-GST AlphaScreen artifact counter-screen | AC50, µM (highest dose often 68 µM) | 50% of 1,200 active | AID 651705, 2012;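 active means every separate test run was called active for a drop in luminescence, with AC50 within twice the top valid dose, actives reach about 71 µM in these data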
# A number is an active result; – = inactive; · = no result shown; + = active, no number.
SMILES,F508del corr,PglD DTNB,Statin myotox sup,ARNT-TACC3 inh,ARNT Alpha ctr
O=C(O)c1cn[nH]c1-n1cnnn1,·,–,–,61,–
Cc1ccc(S(=O)(=O)Nc2ccc3c(c2)CC(=O)N([C@H](C)CO)C[C@H](C)[C@@H](CN(C)CC2CCCCC2)O3)cc1,–,–,–,–,·
Cc1ccc(S(=O)(=O)N2CCOCC2)cc1NC(=O)CNCc1ccccc1Cl,–,–,–,–,·
CC(C)(C)c1cc(C(=O)NCCCn2ccnc2)cc(C(C)(C)C)c1,–,–,–,61,–
O=C(N/N=C/c1ccc(Br)s1)c1cccnc1,·,·,–,–,·
CCC(=O)N(C)C[C@H]1Oc2cc(-c3ccccc3OC)ccc2S(=O)(=O)N([C@@H](C)CO)C[C@H]1C,–,–,–,–,·
Cc1noc(C)c1NC(=O)Nc1ccc2c(c1)C(=O)N([C@@H](C)CO)C[C@H](C)[C@@H](CN(C)C(=O)Nc1cccc3ccccc13)OCCCC[C@H](C)O2,–,–,·,–,·
O=C(Nc1nc(-c2ccccn2)cs1)c1ccc([N+](=O)[O-])o1,–,–,241,61,17µM
CC(C)NC(=O)Nc1cccc2c1O[C@@H](CN(C)Cc1ccc(C(=O)O)cc1)[C@@H](C)CN([C@@H](C)CO)C2=O,–,–,–,–,·
O=C(CCc1ccccc1)NNC(=O)COc1ccccc1,·,–,–,–,·
COc1cccc(S(=O)(=O)N2CCC3(CC2)CN[C@H](CO)c2[nH]c4cc(OC)ccc4c23)c1,–,·,·,·,·
CO[C@@H]1CN(C)C(=O)c2cc(NC(C)=O)ccc2OC[C@H](C)NC[C@H]1C,–,–,–,–,·
CCc1ccc2c(c1)NC(=O)C2(C)Cc1ccc(F)cc1 (configuration not stated),–,–,–,·,·
COc1ccc2nc(-c3ccccn3)[nH]c2c1,–,–,–,40,–
c1ccc(-c2cn(C[C@H]3CC[C@H](Cn4cc(-c5ccccn5)nn4)O3)nn2)nc1,–,–,–,72,7.8µM
CSc1ccc(/C=N/Nc2nc(C)cc(=O)[nH]2)cc1,–,–,–,–,·
CC1=NN(c2ccccc2C)C(=O)C1,–,–,–,+,–
O=C(CSc1n[nH]c(-c2ccccn2)n1)Nc1ccccc1,–,–,–,62,7.7µM
N#CC1=C(N)Oc2c(ccc3cccnc23)C1c1ccccc1 (configuration not stated),17,–,–,57,71µM
Cc1ccc(-c2nnc(N(C)C(=O)c3cccnc3)s2)cn1,·,–,–,–,·
CCOC(=O)CCC(=O)O[C@H]1[C@H](O[C@@H]2[C@@H](C)[C@H](O[C@H]3C[C@@](C)(OC)[C@@H](O)[C@H](C)O3)[C@@H](C)C(=O)O[C@H](CC)[C@@](C)(O)[C@H](O)[C@@H](C)C(=O)[C@H](C)C[C@@]2(C)O)O[C@H](C)C[C@@H]1N(C)C,–,–,–,–,·
Cc1ccc(Nc2nc(-c3ccccn3)nnc2-c2ccccc2)cn1,·,·,·,·,0.42µM
O=C(Nc1ccccc1F)N[C@H]1CC[C@H](CCNC(=O)C2CCOCC2)O[C@H]1CO,–,–,–,–,·
C[C@@H]1CCCCO[C@@H](CN(C)C(=O)Nc2cccc3ccccc23)[C@H](C)CN([C@@H](C)CO)C(=O)c2cc(NS(=O)(=O)c3cn(C)cn3)ccc2O1,–,–,·,55,10µM
Cc1ccc(S(=O)(=O)Cn2nnnc2C(c2ccccc2)N2CCN(c3ccccc3)CC2)cc1 (configuration not stated),·,–,–,58,–
SMILES,F508del corr,PglD DTNB,Statin myotox sup,ARNT-TACC3 inh,ARNT Alpha ctr
COc1ccc(-c2cn(CC[C@@H]3CC[C@@H](N)[C@H](CO)O3)nn2)cc1,–,–,–,–,·
COc1ccc(NC(=O)N[C@H]2CC[C@H](CCn3cc(-c4ccccn4)nn3)O[C@@H]2CO)cc1,–,–,–,20,36µM
C[C@H](CO)N1C[C@H](C)[C@H](CN(C)C(=O)Nc2cccc3ccccc23)OCCCC[C@H](C)Oc2ccc(NC(=O)CCCN(C)C)cc2C1=O,–,–,·,59,–
O=C(Nc1nnc(-c2ccccc2)s1)c1cc(-c2ccccc2)on1,·,·,·,·,–
Cc1noc(C)c1NC(=O)N(C)C[C@H]1Oc2ccc(NS(=O)(=O)c3cccs3)cc2C(=O)N([C@@H](C)CO)C[C@H]1C,–,–,–,–,·
COc1ccc2c3c([nH]c2c1)[C@H](CO)N(C)CC31CN(C(=O)c2ccccn2)C1,–,·,·,·,·
CCC(=O)NC(c1ccc(C)cc1)c1ccc2cccnc2c1O (configuration not stated),11,–,–,35,28µM
Cc1ccc(NC(=S)NCCSc2ccc(Cl)cc2)cc1,–,·,·,–,·

# Bioassay records: PubChem, Broad Institute
